Source: PubChem BioAssay (Tox21)
Inconclusive results are not listed. Activity calls are given as the source filed them. Unless noted, calls follow the shape of the dose curve; as a rule, active = well fitted curve in the direction sought with a large enough effect in the repeat runs; inconclusive = weak or mixed curves; inactive = no such curve, though single readings can be large; an effect the other way counts as inactive or inconclusive.

How the values were obtained:
[1] = qHTS assay for small molecules that induce genotoxicity in human embryonic kidney cells expressing luciferase-tagged ATAD5 - cell viability (AID 651634; calls by dose curve; also: nearly all actives have a fitted effect of over 25% in size)
How it was run: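 HEK293T cells expressing luciferase-tagged ATAD5 were exposed to compound or DMSO for 15.5 hr at 37C, 5% CO2. Viability was then read as live-cell protease activity by CellTiter-Fluor fluorescence after 30 min at 37C.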

[2] = qHTS assay for small molecule disruptors of the mitochondrial membrane potential - cell viability (AID 720634; calls by dose curve;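 also: human HepG2 liver cancer cells; series mostly up to about 83 µM; nearly all actives have a fitted effect of over 20% in size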)
How it was run: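 HepG2 cells seeded overnight at 37 C, then exposed to compound or DMSO for 1 hr at 37 C, 5% CO2. m-MPI dye added, then CellTiter-Glo for 30 min at room temperature; viability read as ATP luminescence.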

[3] = qHTS assay to test for compound auto fluorescence at 535 nm (green) in HepG2 cells (AID 720675)
[4] = qHTS assay to test for compound auto fluorescence at 535 nm (green) in HEK293 cells (AID 720680)
[5] = qHTS assay to test for compound auto fluorescence at 460 nm (blue) in HEK293 cell free culture (AID 720681)
How it was run: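 Blue fluorescence (Ex 405/Em 460 nm, triamterene-equivalent) was read immediately after pin transfer of compound or DMSO into medium (DMEM, 10% FBS) without cells.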

[6] = qHTS assay to test for compound auto fluorescence at 535 nm (green) in HEK293 cell free culture (AID 720682)
How it was run: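 Green-channel intensity (Ex/Em 485/535 nm) was recorded from compound-treated wells containing only DMEM with 10% FBS. Fluorescein provided the equivalency standard.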

[7] = qHTS assay to test for compound auto fluorescence at 590 nm (red) in HEK293 cell free culture (AID 720683)
How it was run: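 Red-channel autofluorescence of compounds in culture medium (DMEM, 10% FBS), no cells, measured at 540/590 nm. Rose Bengal sodium is the reference fluorophore for equivalence.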

[8] = qHTS assay to test for compound auto fluorescence at 590 nm (red) in HepG2 cell free culture (AID 720684)
How it was run: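 Steps: dispense MEM/10% FBS medium, no cells; pin compound or DMSO vehicle; read red channel, Ex/Em 540/590 nm. Output given as Rose Bengal sodium equivalents.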

[9] = qHTS assay to test for compound auto fluorescence at 460 nm (blue) in HepG2 cell free culture (AID 720685)
How it was run: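 Compound (23 nL) or DMSO pinned into cell-free MEM with 10% FBS; blue fluorescence read at 405/460 nm excitation/emission, expressed as auto-fluorescence equivalency to triamterene.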

[10] = qHTS assay to test for compound auto fluorescence at 535 nm (green) in HepG2 cell free culture (AID 720686)
[11] = qHTS assay to identify small molecule antagonists of the androgen receptor (AR) signaling pathway using the MDA cell line - cell viability counter screen (AID 743041; also: nearly all actives have a fitted effect of over 45% in size)
How it was run: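 Cells were plated at 3,000 per well and left 5 h. Compounds in DMSO were then pinned in, followed by R1881. After 16 h at 37C, CellTiter-Fluor fluorescence gave viability.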

[12] = tested on: thyroid hormone receptor (rat, GH3 cells); experiment: qHTS assay to identify small molecule agonists of the thyroid receptor (TR) signaling pathway (AID 743066; calls by dose curve)
[13] = qHTS assay to identify small molecule antagonists of the estrogen receptor alpha (ER-alpha) signaling pathway - cell viability counter screen (AID 743074; calls by dose curve;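 also: HEK293 cells carrying ER-alpha-UAS-bla reporter stimulated with 17beta-estradiol; nearly all actives have a fitted effect of over 45% in size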)
[14] = qHTS assay to identify small molecule antagonists of the estrogen receptor alpha (ER-alpha) signaling pathway using the BG1 cell line - cell viability counter screen (AID 743081);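 also: compound given together with 17beta-estradiol as the ER stimulus; series mostly up to about 70 µM; nearly all actives have a fitted effect of over 45% in size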
[15] = target: Aromatase (Homo sapiens) (UniProt P11511); experiment: qHTS assay to identify aromatase inhibitors (AID 743083); also: series mostly up to about 70 µM; nearly all actives have a fitted effect of over 55% in size
Chain of Aromatase (Homo sapiens) (P11511 whole entry, looked up): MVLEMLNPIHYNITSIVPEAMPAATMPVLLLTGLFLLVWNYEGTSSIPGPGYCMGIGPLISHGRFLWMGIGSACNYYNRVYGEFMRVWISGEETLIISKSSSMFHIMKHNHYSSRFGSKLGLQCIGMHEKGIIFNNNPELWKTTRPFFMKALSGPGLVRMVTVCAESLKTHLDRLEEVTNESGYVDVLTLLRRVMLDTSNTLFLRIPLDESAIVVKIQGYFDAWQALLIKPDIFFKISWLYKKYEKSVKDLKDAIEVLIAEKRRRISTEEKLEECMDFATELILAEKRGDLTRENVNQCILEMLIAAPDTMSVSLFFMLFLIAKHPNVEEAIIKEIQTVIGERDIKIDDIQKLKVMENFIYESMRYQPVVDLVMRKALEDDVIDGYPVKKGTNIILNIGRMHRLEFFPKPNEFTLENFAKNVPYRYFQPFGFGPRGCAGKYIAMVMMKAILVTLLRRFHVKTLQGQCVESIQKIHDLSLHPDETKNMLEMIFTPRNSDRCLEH

[16] = qHTS assay to identify aromatase inhibitors - cell viability counter screen (AID 743084);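 also: cells stimulated with testosterone during compound exposure; nearly all actives have a fitted effect of over 55% in size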
[17] = target: Aryl hydrocarbon receptor (Homo sapiens) (UniProt P35869); experiment: qHTS assay to identify small molecule that activate the aryl hydrocarbon receptor (AhR) signaling pathway (AID 743085);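 also: HG2L7.5c1 human HepG2 liver cells with stably integrated DRE-driven firefly reporter; series mostly up to about 70 µM; nearly all actives have a fitted effect of over 15% in size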
Chain of Aryl hydrocarbon receptor (Homo sapiens) (P35869 whole entry, looked up): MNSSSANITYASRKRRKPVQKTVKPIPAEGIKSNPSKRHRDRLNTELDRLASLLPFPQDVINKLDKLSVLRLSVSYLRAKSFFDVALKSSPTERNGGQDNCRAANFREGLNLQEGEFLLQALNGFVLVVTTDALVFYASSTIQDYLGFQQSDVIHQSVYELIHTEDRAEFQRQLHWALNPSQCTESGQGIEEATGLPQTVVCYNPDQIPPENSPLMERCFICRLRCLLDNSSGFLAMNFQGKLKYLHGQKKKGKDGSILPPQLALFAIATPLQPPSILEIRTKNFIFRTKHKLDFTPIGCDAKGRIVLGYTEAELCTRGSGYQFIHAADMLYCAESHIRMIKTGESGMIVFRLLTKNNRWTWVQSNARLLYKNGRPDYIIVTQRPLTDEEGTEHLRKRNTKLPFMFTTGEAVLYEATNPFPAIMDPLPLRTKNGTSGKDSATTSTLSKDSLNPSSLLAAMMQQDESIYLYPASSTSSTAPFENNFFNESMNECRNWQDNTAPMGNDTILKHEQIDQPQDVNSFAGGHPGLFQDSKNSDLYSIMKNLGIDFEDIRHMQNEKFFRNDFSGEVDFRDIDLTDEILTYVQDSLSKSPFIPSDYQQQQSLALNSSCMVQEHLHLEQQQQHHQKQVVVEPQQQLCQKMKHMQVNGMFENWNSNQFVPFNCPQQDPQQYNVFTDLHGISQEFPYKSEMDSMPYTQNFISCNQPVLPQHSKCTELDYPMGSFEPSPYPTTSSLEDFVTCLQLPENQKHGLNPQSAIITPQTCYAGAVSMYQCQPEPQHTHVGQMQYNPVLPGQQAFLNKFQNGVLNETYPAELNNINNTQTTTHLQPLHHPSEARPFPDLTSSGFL
How it was run: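 AhR agonist activity is inferred from enhanced light output of a DRE-controlled firefly luciferase reporter in HepG2 cells, measured with ONE-Glo following 24 h treatment at 37C.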

[18] = qHTS assay to identify small molecule that activate the aryl hydrocarbon receptor (AhR) signaling pathway - cell viability counter screen (AID 743086);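 also: HepG2 liver cells carrying the AhR DRE luciferase reporter; series mostly up to about 70 µM; nearly all actives have a fitted effect of over 45% in size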
How it was run: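 Cytotoxicity counter screen: CellTiter-Fluor signal (30 min, 37 C) in 4000 HepG2 cells/well carrying the DRE-luciferase reporter, following 24 h compound exposure at 37 C.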

[19] = qHTS assay to identify small molecule phospholipidosis (PLD) inducers (AID 1259344; active = well fitted curve in the direction sought with a large enough effect; an effect the other way counts as inactive or inconclusive)
How it was run: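 Phospholipidosis is scored by imaging LipidTOX-stained pits in HepG2 cells exposed to compound for 24 h at 37 C; pit counts and integrated intensities per well and per cell serve as outputs.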

[20] = target: Nuclear receptor subfamily 1 group I member 2 (Rattus norvegicus) (UniProt Q9R1A7); experiment: Rat pregnane X receptor (rPXR) activation by small molecules, qHTS assay (AID 1346983); details: rPXR luciferase reporter cells, One-Glo luminescence, 24 h; max activation: stronger effect = higher value; also: nearly all actives have a fitted effect of over 20% in size
Chain of Nuclear receptor subfamily 1 group I member 2 (Rattus norvegicus) (Q9R1A7 whole entry, looked up): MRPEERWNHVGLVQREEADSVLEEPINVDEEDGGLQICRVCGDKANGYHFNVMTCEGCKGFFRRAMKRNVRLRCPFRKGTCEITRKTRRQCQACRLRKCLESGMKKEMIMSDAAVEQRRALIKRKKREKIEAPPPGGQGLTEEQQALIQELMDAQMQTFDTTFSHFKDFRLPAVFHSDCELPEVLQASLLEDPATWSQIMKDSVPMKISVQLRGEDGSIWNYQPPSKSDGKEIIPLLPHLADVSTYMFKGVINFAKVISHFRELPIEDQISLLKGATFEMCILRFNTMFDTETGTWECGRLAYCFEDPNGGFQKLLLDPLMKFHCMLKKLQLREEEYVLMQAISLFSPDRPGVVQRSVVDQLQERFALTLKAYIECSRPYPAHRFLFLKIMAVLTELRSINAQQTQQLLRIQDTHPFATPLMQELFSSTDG
How it was run: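 Luminescent readout (One-Glo luciferase, 30 min room temperature) followed 24 hr compound treatment at 37 C of rPXR cells plated 2,000 per well and preincubated 5hr; qHTS format with compounds delivered in DMSO.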
% is scaled to controls: 0 for no effect and ±100 for the full control effect.

CCCC(C)(COC(N)=O)COC(=O)NC1CC1 (centres undefined)
inactive: Potency [1] | Potency [2] | Potency [3] | Potency [4] | Potency [5] | Potency [6] | outcome [7] | outcome [8] | Potency [9] | Potency [10] | Potency [11] | Potency [12] | Potency [13] | Potency [14] | Potency [15] | Potency [16] | Potency [17] | Potency [18] | Potency [19] | max activation [20] -2.91%

CCOc1ccc2c3c1O[C@H]1[C@@H](O)C=C[C@H]4[C@@H](C2)N(C)CC[C@@]341
inactive: Potency [1] | Potency [2] | Potency [3] | Potency [4] | Potency [5] | Potency [6] | outcome [7] | outcome [8] | Potency [9] | Potency [11] | Potency [12] | Potency [13] | Potency [14] | Potency [15] | Potency [16] | Potency [18] | Potency [19] | max activation [20] -1.03%

C[C@@H](CO)NC(=O)[C@@H]1C=C2c3cccc4[nH]cc(c34)C[C@H]2N(C)C1
inactive: Potency [1] | Potency [2] | Potency [3] | Potency [4] | Potency [5] | Potency [6] | outcome [7] | outcome [8] | Potency [9] | Potency [10] | Potency [11] | Potency [12] | Potency [13] | Potency [14] | Potency [15] | Potency [16] | Potency [17] | Potency [19] | max activation [20] -0.825%

O=c1[nH]cc(N(CCCl)CCCl)c(=O)[nH]1
inactive: Potency [1] | Potency [3] | Potency [4] | Potency [5] | Potency [6] | outcome [7] | outcome [8] | Potency [9] | Potency [11] | Potency [12] | Potency [14] | Potency [15] | Potency [16] | Potency [17] | Potency [18] | Potency [19] | max activation [20] -3.28%

CCCCNCC(O)c1ccc(O)cc1 (centres undefined)
inactive: Potency [1] | Potency [2] | Potency [3] | Potency [4] | Potency [5] | Potency [6] | outcome [7] | outcome [8] | Potency [9] | Potency [10] | Potency [11] | Potency [12] | Potency [13] | Potency [14] | Potency [18] | Potency [19] | max activation [20] -0.163%

CNC(=O)OCC[N+](C)(C)C
inactive: Potency [1] | Potency [2] | Potency [3] | Potency [4] | Potency [5] | Potency [6] | outcome [7] | outcome [8] | Potency [9] | Potency [10] | Potency [11] | Potency [13] | Potency [14] | Potency [15] | Potency [16] | Potency [17] | Potency [18] | Potency [19] | max activation [20] 0.49%

CC(=O)OCC(=O)[C@H]1CC[C@H]2[C@@H]3CC[C@H]4C[C@H](O)CC[C@]4(C)[C@H]3C(=O)C[C@]12C
inactive: Potency [1] | Potency [2] | Potency [3] | Potency [4] | Potency [5] | Potency [6] | outcome [7] | outcome [8] | Potency [9] | Potency [11] | Potency [12] | Potency [13] | Potency [14] | Potency [15] | Potency [16] | Potency [17] | Potency [18] | Potency [19] | max activation [20] -0.613%
